Test results from PubChem BioAssay.
“And” between values parts separate entries of the source, which are not always exact repeats. Equal values may be shown once. The source made the active and inactive calls.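 How the source made its calls, unless noted: active means compounds lowering colon cancer cell viability after pretreatment blocking the GSK3B kinase; inactive means the rest.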

Experiments:
[1] = system: Hepatitis C virus NS3 helicase; test: HCV NS3 helicase inhibitors, primary screen, biochemical, fluorescence polarization, LOPAC1280 library (AID 687035; in the data active means inhibition above about 37%); details: Purified HCV NS3 helicase, Cy5-dT15 ssDNA binding fluorescence polarization; stronger effect = higher value; concentration not given here
[2] = Cy5 fluorescence quenching or enhancement artefacts, artefact control for HCV NS3 helicase inhibitor project, biochemical, LOPAC1280 (AID 687037; call rule not given here); details: Cy5-DNA-NS3h complex fluorescence interference counterscreen
[3] = stimulators of nuclear beta-catenin in C2C12, primary screen, imaging, WNT3A-conditioned medium, mouse C2C12, NPC library (AID 1117326; in the data active means nuclear beta-catenin stimulation mostly above about 4.2%, no sharp cut-off; inactive means mostly below about 10%); details: stronger effect = higher value
[4] = stimulators of insulin release from INS-1E, primary screen, cell-based, 5 mM glucose, NPC library (AID 1117329;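 active means compound raises insulin release from rat beta cells at 5 mM glucose, no numeric limit stated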); details: rat INS-1E insulin secretion, at 10 µM, stronger effect = higher value
[5] = growth inhibition of GSK3B-pretreated HCT116 cells – cell-based, CellTiter-Glo, 0.2 to 20 µM (AID 1117336); details: HCT116 viability after GSK3B inhibitor, at 20 µM, stronger effect = higher value
[6] = inhibition of endothelial tube formation, primary screen, imaging, VEGF stimulated, CD31 staining, tube area, NPC library (AID 1117340;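 active means compound that reduces growth-factor-driven endothelial tube area in a mixed cell culture, no cutoff stated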); details: VEGF-stimulated ADSC/ECFC co-culture, at 10 µM, stronger effect = higher value
[7] = glucagon-like peptide 1 release enhancers, primary assay, NCI-H716 cell line, NPC library (AID 1117341;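 active means compound raises GLP1 secretion from the human gut endocrine cells, with no numeric limit stated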); details: NCI-H716 cells, at 10 µM, stronger effect = higher value
[8] = HCT116 colon cancer cell growth inhibition, primary screen, CellTiter-Glo luminescence, NPC library (AID 1117342;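 active means compounds that lower survival of HCT116 colon cancer cells in the luminescence readout, no numeric limit stated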); details: at 20 µM (top of the series)
[9] = CellTiter-Glo luminescent readout of SW480 viability loss, NPC library primary (AID 1117343;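 active means compounds that lower viability of the colon cancer cells in the luminescence readout, with no numeric limit stated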); details: CellTiter-Glo luminescence; at 20 µM (top of the series)
[10] = decreased DLD-1 cellular survival, CellTiter-Glo luminescent readout, NPC compound collection, primary HTS (AID 1117346;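 active means compounds that lower survival of DLD-1 colon cancer cells in the luminescence readout, no cutoff given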); details: DLD-1 viability, CellTiter-Glo luminescence; at 20 µM (top of the series)
[11] = target: 6-phosphogluconate dehydrogenase, decarboxylating (Homo sapiens) (UniProt P52209); test: 6PGD enzyme inhibitors, primary screen, biochemical, human, recombinant enzyme, NADPH absorbance (AID 1159550;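 active means at least 20% inhibition of 6-phosphogluconate dehydrogenase activity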); details: recombinant 6PGD, NADPH absorbance 341 nm; at 10 µM; stronger effect = higher value
Chain of 6-phosphogluconate dehydrogenase, decarboxylating (Homo sapiens) (P52209 whole entry, looked up): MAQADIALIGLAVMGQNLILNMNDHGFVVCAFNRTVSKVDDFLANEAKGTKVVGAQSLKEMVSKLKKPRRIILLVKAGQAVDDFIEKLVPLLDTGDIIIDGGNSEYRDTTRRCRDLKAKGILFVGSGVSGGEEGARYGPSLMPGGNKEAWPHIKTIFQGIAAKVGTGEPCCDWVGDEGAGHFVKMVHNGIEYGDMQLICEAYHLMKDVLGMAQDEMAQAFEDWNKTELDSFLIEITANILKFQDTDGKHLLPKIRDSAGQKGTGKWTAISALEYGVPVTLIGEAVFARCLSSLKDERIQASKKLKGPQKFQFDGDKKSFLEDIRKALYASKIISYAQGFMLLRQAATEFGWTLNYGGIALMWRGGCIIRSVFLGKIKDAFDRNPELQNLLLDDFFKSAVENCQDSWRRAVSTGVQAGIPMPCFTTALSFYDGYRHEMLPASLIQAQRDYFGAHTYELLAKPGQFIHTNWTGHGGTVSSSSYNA

[12] = liver-stage malaria parasite growth inhibition, primary screen, cell-based, HepG2, luciferase luminescence, HepG2 viability (AID 624349; in the data active means parasite load remaining mostly below about 12%, no sharp cut-off; inactive means mostly above about 10%;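 further: 100% = mean of DMSO negative control wells on the same plate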); details: P. berghei liver stage in HepG2, luciferase luminescence, concentration not given here; parasite load remaining: stronger effect = lower value; viability: measured here: HepG2 viability without parasites

| SMILES | inhibition [1] | fluorescence ratio (interference) [2] | nuclear beta-catenin stimulation ([3]; at 10 µM) | nuclear beta-catenin stimulation ([3]; stimulation, at 2 µM) [%] | insulin secretion stimulation [4] | viability decrease [5] | tube area decrease [6] | GLP1 secretion stimulation [7] | inhibition of viability [8] | viability decrease (inhibition) [9] | viability decrease (inhibition) [10] | inhibition [11] | parasite load remaining [12] | viability [12] |
| --- | --- | --- | --- | --- | --- | --- | --- | --- | --- | --- | --- | --- | --- | --- |
| CC(C)NNC(=O)c1ccncc1 | -3% (inactive) | 0.9 (inactive) | 2.3% (inactive) | -0.3 | -2.5% (inactive) | -3.15% (inactive) | 5.7% (inactive) | 0.4% (inactive) | 4.9% (inactive) | 34.8% (inactive) | 7.6% (inactive) | -0.838% (inactive) |  |  |
| Cc1nnc(SCC2=C(C(=O)O)N3C(=O)[C@@H](NC(=O)Cn4cnnn4)[C@H]3SC2)s1 | -3% (inactive) | 0.9 (inactive) | 0.1% (inactive) | 0.2 | -1.7% (inactive) | 3.2% (inactive) | 10.5% (inactive) | 2.7% (inactive) | 1.2% (inactive) | 4.8% (inactive) | -22.3% (inactive) | 1.44% (inactive) | 82.1% (inactive) and 85.3% (inactive) and 68.8% (inactive) | 98.8% and 78.7% and 99.1% |
| CCn1cc(C(=O)O)c(=O)c2cc(F)c(N3CCNC(C)C3)c(F)c21 (configuration not stated) | -1% (inactive) | 1 (inactive) | 1.8% (inactive) | 1.2 | 1.7% (inactive) | 15.3% (inactive) | -13.3% (inactive) | -0.4% (inactive) | 0.55% (inactive) | -10.7% (inactive) | -20.1% (inactive) | -3.66% (inactive) |  |  |
| C=Cc1c(C)c2cc3[nH]c(cc4nc(cc5nc(cc1[nH]2)C(C)=C5CCC(=O)O)C(CCC(=O)O)=C4C)c(C)c3C=C | 140% (active) | 2 (active) | -3.7% (inactive) | 0.1 | -1.6% (inactive) | 37.8% (inactive) | -597% (inactive) | 117% (active) | 73.5% (active) | 120% (active) | 93% (active) | 16.8% (inactive) | 108% (inactive) | 65.3% |
